About 750 (31%) of roughly 2,400 compounds were called active.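 The calls were made as follows: active = median signal gain over dofetilide-blocked control wells reaching their mean plus 3 SD, so readout 1 at least 0; inactive = the rest.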 This is one part of the list.
Biological target: Voltage-gated inwardly rectifying potassium channel KCNH2 (Homo sapiens) (UniProt Q12809)
Experiment: hERG protection against dofetilide inhibition, confirmation, cell-based, thallium flux, duplicate retest, dofetilide IC70 (AID 1835)
Conditions: hERG cell line, FluxOR thallium flux, dofetilide-blocked; at 10 µM; stronger effect = higher value

Chain of Voltage-gated inwardly rectifying potassium channel KCNH2 (Homo sapiens) (Q12809 whole entry, looked up): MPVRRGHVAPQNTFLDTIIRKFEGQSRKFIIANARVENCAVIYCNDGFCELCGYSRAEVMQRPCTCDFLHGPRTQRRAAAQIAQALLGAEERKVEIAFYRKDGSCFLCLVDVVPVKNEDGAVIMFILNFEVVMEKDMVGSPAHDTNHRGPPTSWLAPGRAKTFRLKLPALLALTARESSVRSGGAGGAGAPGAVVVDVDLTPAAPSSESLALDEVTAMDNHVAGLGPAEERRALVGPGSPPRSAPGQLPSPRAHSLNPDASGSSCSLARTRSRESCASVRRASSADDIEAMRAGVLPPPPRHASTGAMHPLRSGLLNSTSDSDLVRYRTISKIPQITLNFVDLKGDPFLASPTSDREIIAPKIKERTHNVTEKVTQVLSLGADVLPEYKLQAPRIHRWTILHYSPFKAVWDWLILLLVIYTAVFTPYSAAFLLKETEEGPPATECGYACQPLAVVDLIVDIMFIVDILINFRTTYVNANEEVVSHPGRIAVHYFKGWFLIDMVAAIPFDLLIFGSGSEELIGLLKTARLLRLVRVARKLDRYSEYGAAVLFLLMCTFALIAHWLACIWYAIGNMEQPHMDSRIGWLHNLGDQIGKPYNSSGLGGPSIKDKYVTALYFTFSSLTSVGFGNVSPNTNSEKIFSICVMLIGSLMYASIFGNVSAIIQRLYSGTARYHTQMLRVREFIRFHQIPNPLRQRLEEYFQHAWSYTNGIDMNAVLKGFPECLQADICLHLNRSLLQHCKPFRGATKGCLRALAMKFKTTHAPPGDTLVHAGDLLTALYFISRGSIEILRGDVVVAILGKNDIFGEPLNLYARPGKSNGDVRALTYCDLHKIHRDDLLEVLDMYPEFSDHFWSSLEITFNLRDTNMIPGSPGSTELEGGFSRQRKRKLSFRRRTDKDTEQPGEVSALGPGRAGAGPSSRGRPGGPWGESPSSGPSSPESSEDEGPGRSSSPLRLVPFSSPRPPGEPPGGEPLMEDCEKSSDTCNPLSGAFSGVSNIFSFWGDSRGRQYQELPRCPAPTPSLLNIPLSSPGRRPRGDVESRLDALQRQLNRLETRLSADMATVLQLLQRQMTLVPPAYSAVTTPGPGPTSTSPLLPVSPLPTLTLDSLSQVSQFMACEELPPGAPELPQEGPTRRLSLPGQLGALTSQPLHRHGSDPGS

SMILES | activity increase over dofetilide control, less the hit threshold
COc1ccc(NC(=O)C2CC3CCC2C3)c(OC)c1 (stereo not drawn) | -8% (inactive)
CNC(=S)N/N=C/c1cc(Br)cc(Br)c1O | -3% (inactive)
CC(C)(C)n1nnnc1C(c1cc2cc3c(cc2[nH]c1=O)OCCO3)N1CCSCC1 (stereo not drawn) | -11% (inactive)
Cc1ccc(CS(=O)(=O)c2ncc(Cl)c(C(=O)Nc3nnc(C)s3)n2)cc1 | -19% (inactive)
CCOC(=O)C1=C(Cn2cnc3ccccc32)NC(=O)NC1c1cc(C)ccc1C (stereo not drawn) | -10% (inactive)
COc1cccc(CN(C)CC2CCCN(CCc3ccc(Cl)cc3)C2)c1OC (stereo not drawn) | -31% (inactive)
Cn1ccnc1C(O)c1cccc(OCc2ccccc2)c1 (stereo not drawn) | -10% (inactive)
CCOc1ccc2nc(/N=C/c3nc(-c4ccc(Br)cc4)oc3O)sc2c1 | 11% (active)
COc1ccc(CN(Cc2cccnc2)C(=S)NCCc2ccccc2)cc1OC | -11% (inactive)
O=C(NC(=S)Nc1cccc(Cl)c1N1CCCCC1)c1ccco1 | 52% (active)
C/C(=N/NC(=O)c1ccncc1)c1ccc2c(c1)OCO2 | -9% (inactive)
Cc1c(N2C(=O)/C(=C\c3ccccc3O)SC2=S)c(=O)n(-c2ccccc2)n1C | 14% (active)
Cc1cccc(NC(=S)NC(=O)c2ccc(Br)o2)c1C | 6% (active)
CCCN(C(=O)c1ccco1)c1nnc(-c2ccncc2)s1 | 5% (active)
CCC1=NN(C(=O)c2ccc(Cl)cc2)C(O)(c2ccc(C)cc2)C1 (stereo not drawn) | -14% (inactive)
CC(=O)c1ccc(S(=O)(=O)NCc2ccc(C(=O)N(C)CC(=O)Nc3cccc(F)c3)cc2)cc1 | 2% (active)
CC1CN(S(=O)(=O)c2ccc(-c3nc4ccccc4s3)cc2)CC(C)O1 (stereo not drawn) | 7% (active)
CCOc1ccc2nc(/N=C/c3c(C)[nH]n(-c4ccc(C)cc4)c3=O)sc2c1 | 38% (active)
Cc1cc2[nH]c(=O)c(=O)[nH]c2cc1S(=O)(=O)N1CCN(c2cccc(C)c2C)CC1 | -5% (inactive)
CCN(CC)C(=O)CN1C(=O)c2cccc3cccc(c23)C1=O | -15% (inactive)
O=C(CN1CCCCCCC1)Nc1cccc(Cl)c1Cl | -14% (inactive)
O=C(Nc1ccc(Cl)c(Cl)c1)Nc1nnc(CSc2ccccc2)s1 | -10% (inactive)

SMILES | activity increase over dofetilide control, less the hit threshold
COc1ccccc1C(=O)NNC(=O)C(=O)Nc1ccc(C)c(Cl)c1 | 99% (active)
CCC(=O)c1cc2c(C)cc(=O)oc2c(C)c1O | -13% (inactive)
COc1cccc(C(=O)NC(=S)Nn2cnnc2)c1OC | -14% (inactive)
CCCN(CC1CC1)C(=S)Nc1ccccc1F | -7% (inactive)
COCCCn1c(=S)[nH]c2sc3c(c2c1=O)CCCC3 | 29% (active)
Cc1cccc(N=Cc2cc(Br)cc(Cl)c2O)c1 | 5% (active)
Cc1ccc2c(c1)c1c(n2CC(O)Cn2nc(C)c(Br)c2C)CCCC1 (stereo not drawn) | -8% (inactive)
O=C(NC(=S)Nc1ccccc1N1CCCC1)c1ccc([N+](=O)[O-])cc1 | 4% (active)
COc1cccc(OCC(=O)NNC(=O)C(=O)Nc2cccc(C)c2)c1 | 50% (active)
CCOc1cc(/C=C2/C(=O)ON=C2C)ccc1O | -22% (inactive)
CN(C)Cc1c(C(=O)N/N=C/c2ccccc2OCc2c(F)cccc2Cl)nnn1-c1nonc1N | 40% (active)
Cc1ccc2[nH]cc(CCNC(=O)/C=C/c3ccco3)c2c1 | -14% (inactive)
CC(C)(C)OC(=O)N1CCC2(CC1)Oc1ccc(Cl)cc1C(=O)C21CC(c2ccc(Cl)cc2)=NO1 (stereo not drawn) | -19% (inactive)
CCCN(CC(=O)Nc1ccccc1C)C(=O)CCl | -13% (inactive)
C/C(=N/NC(=O)c1cc2ccccc2cc1O)c1ccco1 | 40% (active)
CC1=NN(C(=O)c2ccc(Cl)cc2)C(O)(c2ccccc2)C1 (stereo not drawn) | -11% (inactive)
Cc1cc(=O)[nH]c(SCC(=O)NC2CCCCC2)n1 | 0% (inactive)
OC(CCN1CCOCC1)c1ccccc1 (stereo not drawn) | -20% (inactive)
CCn1c(=S)[nH]c2sc3c(c2c1=O)CCCC3 | 27% (active)
O=C(NC(=S)Nc1nc2ccc(F)cc2s1)c1ccco1 | 65% (active)
S=c1nc(C2CCCCC2)[nH]c2ccccc12 | 4% (active)
Cc1ccccc1OCC(=O)N=Nc1c(O)n(C)c2ccccc12 | -5% (inactive)

SMILES | activity increase over dofetilide control, less the hit threshold
CN1CCN(C(=S)NC(=O)c2ccc(C(C)(C)C)cc2)CC1 | -15% (inactive)
CN(C(=O)c1ccc(Cl)c(S(=O)(=O)N2CCOCC2)c1)c1ccccc1C(=O)O | 7% (active)
O=C(N/N=C/c1ccc(OC(F)F)cc1)C1=COCCO1 | -8% (inactive)
COc1ccc(C(=O)NC(=S)N(Cc2ccccc2)Cc2ccccc2)cc1 | 43% (active)
COc1cc(CNn2nnnc2N)ccc1OCC(=O)NC(C)(C)C | -15% (inactive)
CC(=O)Nc1ccccc1C(=O)C(=O)Nc1ccc(Cl)cc1 | -3% (inactive)
O=C(NC(=S)NCCc1ccc(Cl)cc1)c1ccco1 | -7% (inactive)
O=[N+]([O-])c1cccc(NC(=S)Nc2nc(-c3ccccc3Cl)cs2)c1 | -7% (inactive)
S=c1[nH]c(-c2ccccc2)cs1 | 66% (active)
COc1cc(/C=N/n2cnc3scc(-c4cccs4)c3c2=O)cc(OC)c1OC | -5% (inactive)
CSc1ccccc1-n1nnnc1SCC(=O)Nc1cc(C)ccc1C | -30% (inactive)
Cc1[nH]c(=S)sc1Cc1ccc(Cl)c(Cl)c1 | -12% (inactive)
C/C(O)=C/c1nc2ccccc2[nH]c1=O | -7% (inactive)
COc1cccc(CCNS(=O)(=O)CCNC(=O)c2cccc(OC)c2)c1 | -15% (inactive)
Cn1cnnc1SCC(=O)NCc1ccccc1 | -20% (inactive)
O=C(NC(=S)NNC(=O)c1cccs1)c1ccc(Br)o1 | -23% (inactive)
CCCOc1ccc(OC(=O)c2ccc(Br)o2)cc1 | 14% (active)
COc1ccccc1CC(=O)Nc1ccc(OC)c(OC)c1 | -8% (inactive)
Oc1c(N=NC(=S)Nc2ccccc2F)c2ccccc2n1Cc1ccccc1Cl | -2% (inactive)
CCN(Cc1ccc(OC)c(F)c1)C(=O)C1CCCO1 (stereo not drawn) | -3% (inactive)
CSc1ccccc1NC(=S)NCc1ccc(Cl)cc1 | -15% (inactive)
O=C(Cn1cnc2ccccc21)c1ccccc1 | -5% (inactive)

SMILES | activity increase over dofetilide control, less the hit threshold
CC(CCc1ccccc1)NC(=S)NC(=O)c1ccco1 (stereo not drawn) | 28% (active)
NC(=O)c1cccc(N=Cc2cc(Cl)cc(Cl)c2O)c1 | 6% (active)
Cn1c(CNC(=O)CNC(=O)c2ccc(F)cc2)cc(=O)n(C)c1=O | -15% (inactive)
COC(=O)C1CN(C(=O)COc2ccc(C)c(C)c2)c2ccccc2O1 (stereo not drawn) | -11% (inactive)
CCOc1ccccc1C(=O)NC1CC2CCCC(C1)N2Cc1nnnn1Cc1ccco1 (stereo not drawn) | -24% (inactive)
CC1Cc2ccccc2N1C(=S)NC(=O)c1ccco1 (stereo not drawn) | 6% (active)
Cc1cc(Br)c(NC(=O)COC(=O)C2CC2C)c(Br)c1 (stereo not drawn) | -11% (inactive)
COc1ccccc1NC(=O)C(=O)NNC(=O)c1ccco1 | 35% (active)
CCOc1ccc(C(=O)N(CN2CCCC2=O)c2ccc(C)cc2)cc1 | 10% (active)
O=C(COc1cccc(-n2cnnn2)c1)Nc1ccc([N+](=O)[O-])cc1 | -1% (inactive)
COC(=O)c1cccc(/C=N/NC(N)=S)c1O | -9% (inactive)
Cc1cc(N2C(=O)C(O)=C(C(=O)c3cccs3)C2c2ccccc2)no1 (stereo not drawn) | -11% (inactive)
O=C(Nc1ccc(NC(=O)C2CC2)nc1)c1cccs1 | -21% (inactive)
COc1ccc2c(C(=O)CN3CCN(c4ccccc4)CC3)c[nH]c2c1 | -10% (inactive)
Cc1ccc(NC(=O)C2C3CCC(O3)C2C(=O)O)cc1C (stereo not drawn) | -1% (inactive)
COc1ccc(/C=C/c2cc(=O)c3cc(Cl)ccc3o2)cc1 | 56% (active)
Cc1ccc(NC(=O)CCc2nc3sc4c(c3c(=O)[nH]2)CCCC4)c(Br)c1 | -17% (inactive)
Cc1ccc(NC(=O)CN2C(=O)S/C(=C\c3cccn3-c3cccc(C(=O)O)c3)C2=O)c(C)c1 | -4% (inactive)
CCN1C(=O)/C(=C/c2ccc(C)s2)NC1=S | 14% (active)
O=C(N/C(=C/c1ccc2c(c1)OCO2)C(=O)N1CCOCC1)c1cccs1 | -18% (inactive)
CC12CCC(C(=O)NCc3ccc4c(c3)OCO4)(CC1=O)C2(C)C (stereo not drawn) | 5% (active)
N#Cc1ccc(OCc2nnc(-c3ccc([N+](=O)[O-])cc3)o2)cc1 | -3% (inactive)

SMILES | activity increase over dofetilide control, less the hit threshold
Cc1ccc(C)c(NC(=S)NC(=O)c2cncc(Br)c2)c1 | 6% (active)
O=C(CCc1ccc(S(=O)(=O)N2CCCCC2)cc1)c1nnc(-c2ccccc2)o1 | -14% (inactive)
O=C(NC(=S)Nc1ccccc1)c1cccs1 | 12% (active)
CCOc1ccc(-c2cccc(NC(=O)c3ccc(Br)o3)c2)nn1 | -26% (inactive)
COc1cc(NS(=O)(=O)c2ccc(NC(=S)Nc3ccccc3)cc2)nc(OC)n1 | -26% (inactive)
O=C(NNc1c(F)c(F)cc(F)c1F)c1cc2ccccc2oc1=O | -20% (inactive)
Cc1ccc(-c2csc(=S)[nH]2)cc1 | 95% (active)
CC(C)Sc1nc2ccccc2n2cnnc12 | -2% (inactive)
CCOC(=O)c1c(C)oc2cc(Br)c(OC)cc12 | -2% (inactive)
CCOC(=O)c1nnsc1NC(C)=O | -13% (inactive)
COCC(=O)Nc1cc(C)cn(Cc2c(F)cccc2Cl)c1=O | -5% (inactive)
CCOc1ccc(N)c(SSc2cc(OCC)ccc2N)c1 | -43% (inactive)
CC(C)(C)c1cc(CCC(=O)NCc2ccncc2)cc(C(C)(C)C)c1O | -11% (inactive)
CC(C)Oc1ccc(CNC(=O)C2CCN(C(=O)N3CCOc4ccccc43)CC2)cc1 | -31% (inactive)
Cc1ccc(C(=O)NC(=S)Nc2ccccc2C(F)(F)F)cc1 | -6% (inactive)
COC(=O)c1ccc(NC(=O)COC(=O)C2CC(=O)N(Cc3ccccc3)C2)cc1 (stereo not drawn) | -29% (inactive)
COc1cc(NC(=O)c2ccccc2)c(OC)cc1NC(=O)Cc1ccc(Br)cc1 | 12% (active)
O=C(NC(=S)Nc1ccccc1)c1cncc(C#Cc2ccccc2)c1 | -8% (inactive)
Cc1ccc2c(Cl)cc(Cl)c(OCC(=O)NC3CCS(=O)(=O)C3)c2n1 (stereo not drawn) | -15% (inactive)
COc1cc(OC)cc(C(=O)NC(=S)Nc2ccc(NC(=O)c3ccco3)cc2)c1 | -15% (inactive)

Reference: PubChem BioAssay AID1835 (Johns Hopkins Ion Channel Center, 2009)
